Results from PubChem BioAssay AID743295 (Broad Institute, 2014).
Measured potencies and affinities stand elsewhere. Active and inactive are the calls of the source.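 How the source made its calls: active means compounds lowering caspase 7 signal with dose, half-maximal concentration at most twice the top valid dose; inconclusive means flat fit with 30 to 70% inhibition, or poor fit; inactive means the rest.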

What follows are compounds tested against Caspase-7 (Homo sapiens) (UniProt P55210) (assay: human caspase-7 inhibitors, dose response, selectivity assay for caspase-6 inhibitor project, biochemical, DEVD-R110 fluorescence, cherry-pick (AID 743295)). Settings: purified caspase-7, DEVD-R110 cleavage fluorescence; series mostly up to 35 µM.
Caspase-7 (Homo sapiens), sequence (P55210 whole entry, looked up): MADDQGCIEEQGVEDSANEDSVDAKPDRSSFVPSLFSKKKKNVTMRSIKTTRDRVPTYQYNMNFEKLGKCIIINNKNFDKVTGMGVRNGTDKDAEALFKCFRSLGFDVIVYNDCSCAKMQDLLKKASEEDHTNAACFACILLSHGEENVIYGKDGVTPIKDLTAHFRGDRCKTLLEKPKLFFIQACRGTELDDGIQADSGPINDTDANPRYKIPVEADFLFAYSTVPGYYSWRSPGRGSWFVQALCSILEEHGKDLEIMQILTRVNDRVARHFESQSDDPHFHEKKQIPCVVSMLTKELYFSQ

outcome, inactive:
O=C(O)Cc1ccc(-n2cccc2)cc1
CCCc1nc2c(=O)n(C)c(=O)nc-2n(C)n1
CO[C@H]1CN(C)C(=O)c2cc(NC(C)=O)ccc2OC[C@@H](C)N(C(=O)CC2CC2)C[C@H]1C
Cn1cnnc1SCC(=O)Nc1ncc([N+](=O)[O-])s1
COc1cc(NC(=O)COC(=O)c2ccc([N+](=O)[O-])s2)cc(OC)c1OC
COCCN(C(=O)COC(=O)c1cc2c(s1)CCC2)c1c(N)n(Cc2ccccc2)c(=O)[nH]c1=O
O=C(Nc1ccc2nc3n(c(=O)c2c1)CCCCC3)c1c(F)ccc([N+](=O)[O-])c1F
CNS(=O)(=O)c1cccc(C(=O)OCC(=O)N2c3ccccc3NC(=O)C2(C)C)c1
Cc1ccc(S(=O)(=O)Nc2csc(C)c2C(=O)O)cc1
Oc1cc(NCCc2cccnc2)cc2cccnc12
Cc1c(CCC(=O)O)c(=O)oc2c(C)c(OCc3ccccc3Cl)ccc12
Nc1ccc(Nc2ccccc2)c(S(=O)(=O)O)c1
Nc1cc(S(=O)(=O)O)cc([N+](=O)[O-])c1O
CCOC(=O)[C@H](Cc1c[nH]c2ccccc12)NC(=O)CN=[N+]=[N-]
Cc1cc(C=O)c(C)n1-c1cc(C(=O)O)cc(C(=O)O)c1
COc1cc(-c2ccc(Nc3ccccc3C(=O)O)c(OC)c2)ccc1Nc1ccccc1C(=O)O
O=P(c1ccccc1)(c1ccccc1)c1cc(S(=O)(=O)O)ccc1O
O=C(COC(=O)c1ccc([N+](=O)[O-])s1)Nc1ccc(F)cc1
C/C(CC(=O)N1CCCC1)=N\NC(=O)c1cc2ccccc2cc1O
